Source: PubChem (several laboratories)
S1P4 agonist = S1P4 receptor agonists, primary screen, cell-based; Sphingosine 1-phosphate receptor 4 (Homo sapiens), O95977; S1P4-expressing cell line, agonist reporter assay; activation, % at 4.98 µM; 220,000 compounds, 0.35% hits; in the data active = activation above about 11%;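 note: 0% = DMSO vehicle and 100% = reference agonist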
Target sequence (O95977 whole entry, looked up): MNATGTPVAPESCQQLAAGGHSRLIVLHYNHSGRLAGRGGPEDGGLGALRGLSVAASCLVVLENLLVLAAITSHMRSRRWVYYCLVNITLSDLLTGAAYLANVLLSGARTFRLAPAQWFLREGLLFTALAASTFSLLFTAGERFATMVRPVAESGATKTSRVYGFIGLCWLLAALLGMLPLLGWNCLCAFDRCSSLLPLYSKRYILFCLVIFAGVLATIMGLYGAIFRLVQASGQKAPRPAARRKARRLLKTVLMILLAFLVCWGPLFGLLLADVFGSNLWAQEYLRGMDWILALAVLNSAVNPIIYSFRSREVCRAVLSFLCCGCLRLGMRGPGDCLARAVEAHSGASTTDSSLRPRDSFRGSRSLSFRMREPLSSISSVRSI
EP2 mod = EP2 receptor modulators, cAMP readout, primary screen, cell-based, HTRF cAMP, PGE2 stimulation | Prostaglandin E2 receptor EP2 subtype (Homo sapiens), P43116 | EP2-expressing cells, cAMP HTRF FRET, PGE2 co-stimulation | induction, % at 25 µM | 260,000 compounds, 0.83% hits;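 active = compounds whose cAMP rise, as percent of the full-agonist control response, exceeds 60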;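 note: rat C6 glioma line stably carrying human EP2 under a CMV promoter; the protocol text gives 20 µM as final concentration; 100% = response of wells given 1 µM PGE2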
S1P4 antagonist = S1P4 receptor antagonists, primary screen, cell-based. Sphingosine 1-phosphate receptor 4 (Homo sapiens), O95977. S1P4-expressing cells, antagonist mode, reporter read-out. inhibition, % at 4.98 µM. 220,000 compounds, 0.26% hits; in the data active = inhibition above about 29%;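 note: 0% = wells stimulated with agonist and 100% = vehicle wells without agonist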
EP2 antag = human EP2 receptor antagonists, primary screen, TR-FRET cAMP, C6 glioma cells; C6 glioma cells expressing human EP2; cells stimulated with saturating PGE2; inhibition, % at 25 µM; 260,000 compounds, 0.52% hits;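 active = percent inhibition above 40 after rounding to a whole number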;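 note: rat C6 glioma host cells with rolipram phosphodiesterase inhibitor present; the protocol text gives 20 µM as final concentration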
S1P3 antagonist = S1P3 receptor antagonists, primary screen, cell-based; inhibition, % at 4.98 µM; Sphingosine 1-phosphate receptor 3 (Homo sapiens), Q99500; CHO S1P3 NFAT-BLA reporter, FRET fluorescence, antagonist mode; 170,000 compounds, 0.27% hits; AID 485, 2006;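 active = inhibition above the plate cutoff, the mean inhibition of test wells on that plate plus 3 SD, cut at about 28% in these data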;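 note: cells challenged with S1P at its EC80 of 0.8 µM; blue over green emission ratio from cleaved BLA substrate after 4 h stimulation; 0% = S1P-stimulated wells and 100% = unstimulated DMSO-only wells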
S1P4 agonist cf = S1P4 receptor agonists, retest, confirmation, cell-based, high throughput. 740 compounds, 7% hits. shares compounds with S1P4 agonist. S1P4 agonist cell-based reporter assay. activation, % at 4.98 µM. AID 1523, 2009; in the data active = activation above about 12%;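 note: 0% = vehicle and 100% = full reference agonist response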
S1P1 ag = S1P1 receptor agonists, human, counter-screen for S1P4 agonist project, cell-based | shares compounds with S1P4 agonist | S1P1 agonist cell-based assay, activation | activation, % at 4.98 µM | 740 compounds, 4% hits; in the data active = activation above about 21%;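 note: 0% = vehicle wells and 100% = reference agonist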
S1P4 antag cf = S1P4 receptor antagonists, human, confirmation, cell-based; shares compounds with S1P4 antagonist; inhibition, % at 4.98 µM; 520 compounds, 71% hits; AID 1524, 2009; S1P4-expressing cell line, antagonist mode, reporter read-out; in the data active = inhibition above about 30%
S1P1 antagonist = S1P1 receptor antagonists, human, counter-screen for S1P4 antagonist project, cell-based; shares compounds with S1P4 antagonist; cell-based S1P1 antagonist counterscreen, inhibition; AID 1564, 2009; 520 compounds, 37% hits; inhibition, % at 4.98 µM; in the data active = inhibition above about 40%;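 note: receptor stimulated with S1P near its EC80; 0% = agonist stimulated wells and 100% = vehicle only wells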
An asterisk follows results filed as active; . = not tested or not shown; ! = not active in a repeat. Rows were chosen to be rich in hits. Some 1.9% of all compounds tested hit in one or more screens of this group.

SMILES	S1P4 agonist	EP2 mod	S1P4 antagonist	EP2 antag	S1P3 antagonist	S1P4 antag cf	S1P1 antagonist	others
COc1ccc(NC(=O)CSc2nc3c(C)c(C)ccc3cc2C#N)c(OC)c1	.	-3	.	15	.	.	.
CCCNC(=O)c1noc2c1CCc1cc(OC)ccc1-2	-2	-29	-5	9	-35	.	.
O=S(=O)(Nc1ccc(O)c(CN2CCCCC2)c1)c1ccccc1	0	-8	-5	8	-7	.	.
CCCNC(=O)CSc1nnc2n(CC(=O)NC3CCCCC3)c3ccccc3n12	.	-4	.	6	.	.	.
COC(=O)c1ccc(NC(=O)CCn2c(=O)oc3ccccc32)cc1	13*	-9	2	9	-15	.	.	S1P4 agonist cf=0;S1P1 ag=-3
CCC(C(=O)OC)n1cnc2sc3c(c2c1=O)CCCC3 (centres undefined)	.	-12	.	4	.	.	.
CC1CCCCC1NC(=O)CN1C(=O)c2cccc(N)c2C1=O (centres undefined)	-1	-18	32*	5	21	30*	11
CCOC(=O)C1CCN(c2ncnc3c2[nH]c2cccc(OC)c23)CC1	0	-32	56*	2	16	-4	26
Clc1ccc2nc(N3CCNCC3)nc(-c3ccccc3)c2c1	20*	.	30*	11	.	39*	-47	S1P4 agonist cf=13*;S1P1 ag=15
CCOC(=O)c1cnc(SC2CC(=O)N(c3ccc(C)cc3)C2=O)nc1N (centres undefined)	-2	-15	44*	18	.	14	16
COc1ccc(S(=O)(=O)N(CCC(=O)O)Cc2ccccc2)cc1	1	17	-15	5	-6	.	.
COc1ccc(NC(=O)c2ccco2)cc1NC(=O)c1ccc(OC)c(OC)c1	.	16	.	13	.	.	.
COC(=O)c1ccc(COC(=O)CCC(=O)Nc2cccc3cccnc23)cc1	.	-39	.	11	.	.	.
CCCCN(C)C(=O)c1cn(CC)c2ccc(S(=O)(=O)N(C)C)cc2c1=O	0	4	-7	4	3	.	.
O=C(NC(Cc1ccccc1)C(=O)Oc1ccc2c(C(F)(F)F)cc(=O)oc2c1)OCc1ccccc1 (centres undefined)	0	33	30*	8	5	47*	24
CCOc1ccccc1NC(=O)C(NCCN(C)C)c1ccccc1 (centres undefined)	2	15	-7	5	-31	.	.
Nc1nc(SCc2ccc(Cl)cc2Cl)n[nH]1	0	5	21	14	1	.	.
Cc1cc(=O)[nH]c(SCC(=O)N2CCC(C(N)=O)CC2)n1	0	13	-3	6	-22	.	.
Cc1nccn1CCCN1C(=O)OC2(CCCCC2)C1(C)O (centres undefined)	-3	12	32*	7	-6	2	0
Cc1cc(Nc2ccccc2)nc2cc(O)ccc12	0	13	92*	10	-15	81*	41*
Cc1ccc(NC(=O)COC(=O)[C@H](C)N2C(=O)C3CC=CCC3C2=O)cc1S(=O)(=O)N(C)C (some centres undefined)	16*	-26	-17	5	-22	.	.	S1P4 agonist cf=-1;S1P1 ag=-5
Cc1cc(=O)[nH]c(SCC(=O)c2ccc(Cl)cc2)n1	.	-9	.	5	.	.	.
Cc1cc(C)c(C(N)=O)c(NC(=O)Nc2ccccc2Cl)n1	0	26	2	1	.	.	.
CCOc1cc(CCC(=O)NC(C)c2ccccc2)on1 (centres undefined)	.	12	.	4	.	.	.
COc1ccc(N2CCN(C(=S)NCc3ccc(C)cc3)CC2)cc1	4	-21	-11	7	-8	.	.
SMILES	S1P4 agonist	EP2 mod	S1P4 antagonist	EP2 antag	S1P3 antagonist	S1P4 antag cf	S1P1 antagonist	others
Cc1cc(NC(=O)CSc2nc(N)c(NC(=O)c3ccccc3)c(=O)[nH]2)no1	0	-1	7	6	-29	.	.
CCc1nc(SCC(=O)O)c(C#N)cc1C	1	6	-1	6	.	.	.
COc1cc2c3nnc(-c4ccccc4)c-3cn(Cc3ccccc3F)c2cc1OC	-5	36	84*	15	11	86*	128*
CCCC(C)c1nnc(NC(=O)c2cc(OC)cc(OC)c2)s1 (centres undefined)	.	-81	.	8	.	.	.
Cc1cc(Br)c2c(c1)/C(=C/C(=O)c1cccs1)C(=O)N2	1	-27	35*	16	-20	68*	43*
CCN(CC)c1ccc2cc(NC(=O)CCC(=O)O)c(=O)oc2c1	2	26	32*	10	34	59*	45*
Cc1c(O)ccc(NC(=O)/C=C/c2ccccc2)c1C	-1	-27	57*	3	10	61*	13
COC(=O)c1c(C)[nH]c(C)c1-c1ccccc1	1	-13	4	11	2	.	.
CCOC(=O)c1cc2occc2n1Cc1ccc(F)cc1	1	85*!	-1	13	.	.	.
O=C1C(Cl)=C(Nc2ccc(O)cc2)C(=O)c2ccccc21	14*	-39	90*	26	-20	105*	65*	S1P4 agonist cf=3;S1P1 ag=-10
CCC(C)NCCCOc1ccc([N+](=O)[O-])cc1 (centres undefined)	58*	-2	8	2	5	.	.	S1P4 agonist cf=-2;S1P1 ag=-8
N#CCCN1CCCc2cc(N=Nc3ccc(C(F)(F)F)cc3)ccc21	-2	-28	31*	4	-7	85*	28
CC(=O)c1cc(Cl)ccc1OC(=O)c1ccco1	1	31	-4	3	0	.	.
O=C1CCC/C1=C\c1ccccc1	0	-13	12	9	-10	.	.
COc1ccccc1CNc1nc2ccccc2n1C	.	-58	.	11	.	.	.
O=C1C2C3c4ccccc4C(c4ccccc43)[C@@H]2C(=O)N1c1ccccn1 (some centres undefined)	-1	1	15	9	-15	.	.
CCCN1C(=O)S/C(=C/c2ccc(N3CCOCC3)o2)C1=O	-2	-25	33*	0	-4	14	7
CC(=O)C(/C=N/NC(=O)c1ccccn1)=C(/C)O	.	14	.	7	.	.	.
CC1=C(C)/C(=N\OS(=O)(=O)c2ccccc2)C=CC1=O	-1	-80	42*	89*	.	69*	10
